Assay outcomes deposited in PubChem by several laboratories.
HSP90 inh: blocks HSP90-mediated luciferase refolding in reticulocyte lysate. Rabbit reticulocyte lysate, luciferase refolding luminescence, 3 h. 0.91% of 290,000 active. inhibition, % at 5.6 µM;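 active means inhibition above the screen-wide mean plus 3 SD, computed separately per campaign, cut at about 16% in these data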;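 further: 0% = DMSO wells and 100% = 60 µM geldanamycin wells; inhibitors lower the luminescence because luciferase stays unfolded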
SENP8 block-1: SENP8 (human) protease inhibition; 0.64% of 360,000 active; recombinant SENP8, Nedd8 substrate fluorescence; AID 602440; inhibition, % at 20 µM; Q96LD8; in the data active means inhibition mostly above about 40%, no sharp cut-off; inactive means mostly below about 27%
SENP7 inh: inhibitors of human SENP7 protease. inhibition, % at 5 µM. recombinant SENP7, Z-RLRGG-aminoluciferin luminescence, 40 min. 1.5% of 330,000 active;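 active means inhibition above about 50% at the single test dose, limit read from the data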;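 further: plate controls were DMSO with enzyme for no effect and no enzyme buffer wells for full effect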
SENP8 block-2: inhibitors of human SENP8 protease; inhibition, % at 10 µM; 1.2% of 330,000 active; purified SENP8, Z-RLRGG-aminoluciferin cleavage, luminescence; in the data active means inhibition above about 50%
SENP6 block: blocks the human protease SENP6. Q9GZR1. Recombinant SENP6 catalytic domain, aminoluciferin luminescence. inhibition, % at 10 µM. 1.8% of 330,000 active. AID 2599;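 active means inhibition above about 50% at the single tested dose, limit read from the data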;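 further: plate controls were DMSO wells with enzyme for no effect and DMSO wells lacking enzyme for full effect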
HSP90 confirm: HSP90 inhibition, confirmation assay; shares compounds with HSP90 inh; rabbit reticulocyte lysate, luciferase refolding luminescence, 3 h; inhibition, % at 5.9 µM; 64% of 2,300 active; AID 1846; in the data active means inhibition above about 18%;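 further: 0% = vehicle wells and 100% = reference inhibitor wells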
FLuc counter: blocks native firefly luciferase in HSP90 counter-screen. 48% of 2,300 active. shares compounds with HSP90 inh. purified native firefly luciferase, luminescence. inhibition, % at 5.9 µM;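 active means inhibition above the mean inhibition of all tested sample wells plus 3 SD, cut at about 10% in these data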;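 further: 0% = DMSO with luciferase and 100% = wells lacking luciferase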
Target sequence (P08659 whole entry, looked up): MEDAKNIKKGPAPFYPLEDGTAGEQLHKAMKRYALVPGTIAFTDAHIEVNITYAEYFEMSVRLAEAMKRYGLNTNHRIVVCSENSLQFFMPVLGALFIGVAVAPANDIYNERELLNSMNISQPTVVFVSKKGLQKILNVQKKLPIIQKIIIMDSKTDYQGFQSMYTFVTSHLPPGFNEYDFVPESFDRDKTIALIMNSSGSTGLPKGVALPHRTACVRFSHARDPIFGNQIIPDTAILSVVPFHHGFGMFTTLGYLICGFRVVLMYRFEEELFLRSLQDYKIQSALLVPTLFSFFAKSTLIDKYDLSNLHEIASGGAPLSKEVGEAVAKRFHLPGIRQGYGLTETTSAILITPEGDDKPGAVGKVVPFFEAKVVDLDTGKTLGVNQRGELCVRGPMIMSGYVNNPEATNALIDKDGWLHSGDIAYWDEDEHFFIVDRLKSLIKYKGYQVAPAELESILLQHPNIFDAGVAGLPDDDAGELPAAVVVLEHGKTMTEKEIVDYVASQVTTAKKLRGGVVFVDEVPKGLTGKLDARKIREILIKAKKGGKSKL
SENP8 confirm: human SENP8 inhibition, confirmed; 40% of 6,200 active; AID 488912; Recombinant SENP8, Z-RLRGG-aminoluciferin luminescence, 60 min; shares compounds with SENP7 inh; inhibition, % at 12.5 µM;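 active means mean inhibition across replicates above about 50%, limit read from the data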
SENP6 confirm: confirmation of human SENP6 protease inhibitors | shares compounds with SENP7 inh | recombinant SENP6, Z-RLRGG-aminoluciferin luminescence | inhibition, % at 12.5 µM | 58% of 6,200 active | AID 488915
SENP7 confirm: human SENP7 inhibition, confirmed; inhibition, % at 12.5 µM; shares compounds with SENP7 inh; recombinant SENP7, Z-RLRGG-aminoluciferin luminescence, 40 min; 69% of 6,200 active
Casp3 SENP sel: selectivity test for SENP inhibitors: human caspase-3 inhibition | 60% of 6,200 active | purified caspase-3, Z-DEVD-aminoluciferin luminescence, 60 min | shares compounds with SENP7 inh | inhibition, % at 12.5 µM;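 active means mean inhibition above about 50%, limit read from the data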;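 further: plate controls were enzyme with DMSO for no effect and wells without caspase-3 for full effect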
Target sequence (P42574 28-227 limits assumed): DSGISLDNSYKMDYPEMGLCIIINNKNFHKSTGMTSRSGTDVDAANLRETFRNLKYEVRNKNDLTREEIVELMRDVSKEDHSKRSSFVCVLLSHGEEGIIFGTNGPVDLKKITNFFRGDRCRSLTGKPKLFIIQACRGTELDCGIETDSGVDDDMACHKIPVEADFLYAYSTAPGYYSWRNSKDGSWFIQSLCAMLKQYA
SENP luc ctr: interferes with luciferase luminescence in SENP counter-screen; shares compounds with SENP7 inh; Pre-incubated SENP8/Z-RLRGG-aminoluciferin, luciferase luminescence interference; inhibition, % at 12.5 µM; 39% of 6,200 active; AID 488919;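 active means mean inhibition above about 50% when retested at one dose, limit read from the data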;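 further: plate controls were DMSO wells with completed reaction for no effect and substrate without enzyme for full effect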
An asterisk follows results filed as active; . = no result shown. Shown are actives, neighbours in structure and some others; about 2.7% of the full set was active somewhere.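 How the source made its calls, unless noted: active means mean inhibition above about 50% in the one-dose retest (limit read from the data); inactive means the rest.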

SMILES | HSP90 inh | SENP8 block-1 | SENP7 inh | SENP8 block-2 | SENP6 block | HSP90 confirm | FLuc counter | SENP8 confirm | SENP6 confirm | SENP7 confirm | Casp3 SENP sel | SENP luc ctr
C[n+]1ccccc1Nc1cc([N+](=O)[O-])ccc1N | -0.7 | 29.0 | -9.5 | 13.2 | -12.1 | . | . | . | . | . | . | .
O=C(O)c1ccc(-c2nc3ccccc3s2)o1 | 63.3* | -363.1 | 78.2* | 76.9* | 90.9* | 79.7* | 23.8* | 87.0* | 83.8* | 92.5* | 61.3* | 82.1*
Cc1ccc2c(c1)COc1c3ccc(C(=O)O)cc3nn1-2 | 95.8* | -68.0 | 99.7* | 94.9* | 95.3* | 94.4* | 78.7* | 96.0* | 96.2* | 101.0* | 96.9* | 95.2*
CN1N=C2c3ccccc3CCC2C1c1ccc(Cl)cc1 (stereo not drawn) | 23.4* | -195.4 | 6.7 | 58.5* | 31.5 | 34.3* | 16.2* | -4.8 | -1.7 | 0.6 | -0.9 | -1.9
Cc1cc(NN)nc(NS(=O)(=O)c2ccccc2Cl)n1 | -0.7 | 11.6 | 6.9 | 4.4 | 7.1 | . | . | . | . | . | . | .
COc1ccc(C(O)C2c3c(cc4c(c3OC)OCO4)CCN2C)c(CO)c1OC (stereo not drawn) | . | -18.4 | . | . | . | . | . | . | . | . | . | .
CCOc1ncccc1-c1nc(-c2cccs2)no1 | 3.1 | 3.7 | -2.8 | -10.7 | -4.6 | . | . | . | . | . | . | .
CN(C)/C(CN1CCN(C=O)CC1)=C1\N=C(c2ccccc2)OC1=O | 2.5 | 16.4 | -8.8 | -8.1 | 8.4 | . | . | . | . | . | . | .
O=C(NC1CC(=O)N(c2ccc(F)cc2)C1)N1CCN(C(=O)c2ccco2)CC1 (stereo not drawn) | . | 6.5 | 13.8 | -7.6 | -14.3 | . | . | . | . | . | . | .
O=C(Nc1ccccn1)c1onc2c1CCCC2 | 36.5* | 10.0 | 94.3* | 84.0* | 86.7* | 76.2* | 68.2* | 9.3 | 90.4* | 99.8* | 94.9* | 83.4*
Cc1cc(/C(N)=N/OC(=O)c2ccccc2Cl)no1 | 24.8* | 22.2 | 88.0* | 76.9* | 81.2* | 19.2* | 48.8* | 84.8* | 83.6* | 97.3* | 93.3* | 85.5*
Cc1ccc(NC(=O)O/N=C/c2c(C)nn(C(C)(C)C)c2C)cc1Cl | 86.0* | 13.3 | 51.6* | 47.4 | 52.4* | 86.9* | 87.7* | 10.1 | 46.2 | 41.5 | 1.0 | -2.8
O=C(NC(=O)c1ccccc1)Nc1ccccc1 | 63.5* | 5.8 | 93.3* | 76.6* | 83.4* | 59.5* | 47.2* | 5.1 | 26.8 | 50.5* | 45.5 | 19.3
CCc1ccc(OCc2ccc(C(=O)O)o2)cc1 | 95.6* | 3.8 | 86.5* | 90.4* | 90.5* | 93.9* | 67.9* | 94.9* | 94.9* | 99.9* | 52.1* | 93.8*
CC(C)CNC(=O)C1(N2C(=O)c3ccccc3C2=O)CCCC1 | . | 16.1 | . | . | . | . | . | . | . | . | . | .
COc1ccc(Cl)cc1C(=O)Nc1nc2ccccc2[nH]1 | 71.0* | -310.2 | 98.3* | 89.5* | 95.6* | 86.6* | 77.3* | 82.6* | 91.1* | 102.0* | 95.6* | 79.8*
COc1ccc(NC(=O)CCNC(=O)N2CC(=O)Nc3ccccc32)cc1 | . | 4.8 | . | . | . | . | . | . | . | . | . | .
c1ccc2nc(-c3nc4ccccc4o3)ccc2c1 | 32.3* | -296.4 | 99.9* | 96.9* | 98.4* | 81.1* | 76.2* | 98.0* | 99.8* | 102.2* | 98.6* | 94.8*
COc1ccc(C(=O)O)c(OC)n1 | -4.7 | -6.5 | -0.2 | -4.2 | -5.6 | . | . | . | . | . | . | .
O=C(N/N=C/c1cccc(NC(=O)c2ccc(Cl)cc2)c1)c1cccc(O)c1 | 7.9 | 12.9 | -3.0 | -15.0 | 20.4 | . | . | . | . | . | . | .
Cc1ccc(NC(=O)c2ccc(F)c(S(=O)(=O)N3CCOCC3)c2)cc1F | 1.5 | 11.6 | 4.0 | -5.2 | -1.6 | . | . | . | . | . | . | .
Cc1ccc2nc(NC(=O)CCCC(=O)O)sc2c1 | 16.9* | 3.8 | 57.9* | 54.2* | 55.3* | 24.0* | -8.7 | 3.4 | 16.5 | 26.8 | 17.5 | 6.7
c1ccc2c(c1)CCN(c1nc3cc4c(cc3s1)OCCO4)C2 | 53.5* | -340.2 | 98.8* | 96.5* | 97.5* | 73.3* | 73.8* | 98.2* | 98.8* | 102.4* | 97.0* | 83.4*
C(COC1CC2CC1C1C2CC2OC21)OC1CC2CC1C1C2CC2OC21 (stereo not drawn) | . | 10.1 | . | . | . | . | . | . | . | . | . | .
CC1CCN(C(=O)c2cc3c(ccc4ccccc43)o2)CC1 | 24.6* | 8.1 | 90.4* | 89.0* | 92.8* | 48.9* | 34.2* | 89.0* | 89.6* | 98.5* | 78.3* | 76.2*
SMILES | HSP90 inh | SENP8 block-1 | SENP7 inh | SENP8 block-2 | SENP6 block | HSP90 confirm | FLuc counter | SENP8 confirm | SENP6 confirm | SENP7 confirm | Casp3 SENP sel | SENP luc ctr
Cc1ccc2nc(-c3ccccc3N)[nH]c2c1 | 21.5* | -436.7 | 95.0* | 89.6* | 93.2* | 38.6* | 33.2* | 32.0 | 95.6* | 102.1* | 91.4* | 90.3*
CC(c1ccccc1)N1C(=O)c2ccc(C(=O)Nc3ccc(Br)cc3C(=O)O)cc2C1=O (stereo not drawn) | -5.0 | 13.2 | 12.9 | -3.5 | 4.1 | . | . | . | . | . | . | .
CCOc1c(Cl)cc(C(=O)Nc2cccc(C(=O)O)c2)cc1Cl | 30.2* | 4.7 | 87.7* | 92.4* | 95.0* | 47.4* | 9.8* | 95.4* | 96.0* | 100.7* | 53.5* | 96.1*
O=C(c1cccc(F)c1)N1CCN(Cc2cccc(Br)c2)CC1 | -2.0 | 2.3 | -3.3 | 1.2 | 8.9 | . | . | . | . | . | . | .
O=C1/C(=C/c2cccnc2)Sc2ccccc21 | 3.3 | -5.1 | -6.4 | -5.8 | 16.4 | . | . | . | . | . | . | .
CC(C)(C)c1ccc(NC(=O)c2ccsc2)cc1 | 23.5* | 20.6 | 82.0* | 82.5* | 86.3* | 39.3* | 27.0* | 85.7* | 85.2* | 97.7* | 77.5* | 28.7
CCc1ccc(C(=O)Nc2nc(C)cs2)s1 | 42.9* | -16.7 | 81.8* | 63.0* | 76.1* | 56.0* | 51.5* | 76.7* | 73.2* | 92.9* | 77.9* | 77.4*
Cc1ccc(F)c(S(=O)(=O)NC(=O)C2(C)CCN2C(=O)Cc2ccccc2)c1 (stereo not drawn) | . | 2.4 | . | . | . | . | . | . | . | . | . | .
N#Cc1ccccc1NS(=O)(=O)c1cc2c3c(c1)CCC(=O)N3CCC2 | . | -56.1 | -0.5 | -6.6 | -3.4 | . | . | . | . | . | . | .
CN(c1ccc(C(=O)Nc2ccc(Cl)cn2)cc1)S(=O)(=O)c1ccccc1 | 2.2 | 2.6 | -4.0 | -10.1 | -2.2 | . | . | . | . | . | . | .
C=CCN1C=C/C(=C\C=C(C#N)C#N)c2ccccc21 | 1.3 | 26.2 | 8.6 | 11.3 | -4.8 | . | . | . | . | . | . | .
O=C(c1cc(-c2ccccc2)on1)N1CCCCCC1 | 14.3 | 8.9 | 4.7 | -1.7 | 5.1 | . | . | . | . | . | . | .
